# In all, about 3,400 compounds went through this assay and about 840 (25%) were called active. Inconclusive results (about 11%) are left out.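 The calls were made as follows: active = fitted half-maximal concentration of signal decrease at or below twice the sample's top tested concentration; inconclusive = flat curve between -70 and -30 percent, or poor fit; inactive = flat within 30 percent, signal rise, or potency above limit.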 Not all results are given here. Results with a measured potency or affinity are listed apart.
# Experiment: inhibitors of Toxoplasma growth in IFN-γ-primed HeLa – cell-based, ME49Luc, luciferase, 72 h, dose response (AID 1259418)
# Details: T. gondii ME49Luc in IFN-y HeLa, hits give low values, -100% = high-dose IFN-γ control wells; at 19.5 µM unless noted
row,Structure (SMILES),max activity
1,COC(=O)c1ccc(NC(=O)Nc2ccc(-c3nc(-c4ccccc4)co3)cc2)cc1,75.7% [at 10 µM] (inactive)
2,Cc1nc(CCNC(=O)C2CCN(C(=O)c3ccc(Br)o3)CC2)cs1,9.93% [at 5 µM] (inactive)
3,COc1cc(C(=O)Nc2ccc(-c3nc(-c4cc(C)ccc4C)co3)cc2)cc(OC)c1OC,-22.7% [at 0.16 µM] (inactive)
4,Cc1ccc(-c2coc(-c3ccc(NC(=O)c4cccs4)cc3)n2)cc1,20.5% [at 0.35 µM] (inactive)
5,Cc1ccc(C)c(-c2coc(-c3ccc(NC(=O)c4cccs4)cc3)n2)c1,62.5% (inactive)
6,COc1cc(NC(=O)Nc2ccc(-c3nc(-c4ccc(C)cc4)co3)cc2)cc(OC)c1OC,-16.6% [at 0.68 µM] (inactive)
7,COC[C@H]1CN(C)C[C@]12CCN(C(=O)c1cc3ccccc3s1)C2,13.1% (inactive)
8,COc1ccccc1-c1nc(C)c(-c2ccc(SCC(=O)OCc3ccccc3)nn2)s1,8.29% [at 10 µM] (inactive)
9,Cc1oc(-c2cccc(Cl)c2)nc1CSc1nc2c(c(=O)[nH]1)CN(Cc1ccc(F)cc1)CC2,15.7% (inactive)
10,Cc1cccc(C)c1NC(=O)CN1CCC2(CC1)N=C(c1ccc(F)cc1)C(=O)N2,10% [at 1.35 µM] (inactive)
11,Cc1nc(OCC(=O)Nc2cccc(Cl)c2C)c2ccccc2n1,33.5% [at 0.16 µM] (inactive)
12,COc1ccc(CNC(=O)CCC2N=C3c4ccccc4N=C(SCc4ccc(C)cc4)N3C2=O)cc1 (stereo unspecified),16.4% [at 1.35 µM] (inactive)
13,COc1ccc(CNC(=O)CC2N=C3c4ccccc4N=C(SCc4ccc(C)cc4C)N3C2=O)cc1 (stereo unspecified),-42% (inactive)
14,Cc1ccc(CSC2=Nc3ccccc3C3=NC(CC(=O)NCc4ccc(F)cc4)C(=O)N23)cc1 (stereo unspecified),13.6% [at 1.35 µM] (inactive)
15,CCCCNC(=O)CC1N=C2c3ccccc3N=C(SCc3ccc(F)cc3)N2C1=O (stereo unspecified),8.45% [at 2.6 µM] (inactive)
16,COc1ccc(CNC(=O)CC2N=C3c4ccccc4N=C(SCc4cccc(F)c4)N3C2=O)cc1 (stereo unspecified),12.5% [at 1.35 µM] (inactive)
17,COc1ccc(CNC(=O)CC2N=C3c4ccccc4N=C(SCc4ccccc4F)N3C2=O)cc1 (stereo unspecified),17.8% [at 10 µM] (inactive)
18,CCOc1ccccc1-c1nc(CSc2nc3c(c(=O)[nH]2)CN(Cc2ccccc2)CC3)c(C)o1,18.7% (inactive)
19,O=C1CCc2cc(NC(=O)C3CCC3)ccc2N1,-4.89% [at 0.68 µM] (inactive)
20,CCC(=O)N1CCC2(CC1)Nc1cc(F)ccc1-n1cccc12,8.79% [at 0.68 µM] (inactive)
21,CC1CCCN(c2nc(-c3ccc(Cl)cc3)nc3ccccc23)C1 (stereo unspecified),-6.84% [at 2.6 µM] (inactive)
22,COc1ccccc1-c1nc(C)c(-c2ccc(SCc3cccc(C)c3)nn2)s1,12.4% [at 10 µM] (inactive)
23,COCCCNC1=NCCNC12CCN(S(=O)(=O)c1ccc(C)c(C)c1)CC2,15.1% [at 0.16 µM] (inactive)

row,Structure (SMILES),max activity
1,Clc1ccccc1CSc1nc(NC2CCCCC2)c2ccccc2n1,13.8% (inactive)
2,Cc1ccc(-c2nc3c(s2)CN(C(=O)Nc2ccccc2C(F)(F)F)CC3)cc1,101% [at 10 µM] (inactive)
3,COc1ccc(-c2nc(Nc3cc(C)ccc3C)c3ccccc3n2)cc1,25.6% (inactive)
4,CCCNC(=O)N1[C@H](C#N)[C@@H](c2ccc(-c3ccccc3F)cc2)[C@H]1CO,-20.5% [at 0.6 µM] (inactive)
5,CCCNC(=O)N1[C@H](C#N)[C@H](c2ccc(-c3ccccc3F)cc2)[C@H]1CO,-14.6% (inactive)
6,CCc1nc(OCC(=O)Nc2cc(Cl)c(OC)cc2OC)c2ccccc2n1,17% [at 0.16 µM] (inactive)
7,COc1ccc(OC)c(NC(=O)N2CCc3nc(-c4ccc(C)cc4)sc3C2)c1,13.3% (inactive)
8,CN1C(=O)CCc2cc(NC(=O)c3ccco3)ccc21,172% (inactive)
9,COc1ccc(OC)c(NC(=O)N2CCc3nc(-c4ccccc4)sc3C2)c1,6.12% (inactive)
10,CCC(C(=O)N1CCC[C@@H]1C(=O)NCCc1csc(-c2ccccc2)n1)c1ccccc1 (stereo partly specified),13.1% [at 2.6 µM] (inactive)
11,Cc1ccc(CN2CCCn3nc(C(=O)N4CCC(N5CCCCC5)CC4)cc3C2=O)cc1,-18.3% [at 5 µM] (inactive)
12,O=C(Nc1ccc(-c2nc(-c3ccccc3)co2)cc1)NC1CCCCC1,71.1% (inactive)
13,Fc1cccc(-c2noc(-c3ccc(N4CCC(N5CCCCC5)CC4)nc3)n2)c1,21.6% [at 5 µM] (inactive)
14,O=C(Cn1cccc1-c1nc(-c2ccccc2)cs1)N1CCC(N2CCCCC2)CC1,7.65% [at 10 µM] (inactive)
15,Cc1cccc(-c2noc(-c3ccc(N4CCC(N5CCCCC5)CC4)nc3)n2)c1,26.5% [at 10 µM] (inactive)
16,Cc1ccc(-c2nc(Cn3nnc(-c4nc(-c5ccc(Br)cc5)no4)c3C)c(C)o2)cc1,26.9% (inactive)
17,Cc1ccc(Nc2ncnc3c2cnn3-c2ccc(Cl)cc2)cc1,81.3% [at 10 µM] (inactive)
18,O=C(Nc1ccc(Br)cc1)Nc1ccc(-c2nc(-c3ccccc3)co2)cc1,-11.6% (inactive)
19,CCc1cc(C(=O)Nc2ccc(C)cc2-c2cc(C)[nH]n2)c2c(C)noc2n1,19.5% [at 10 µM] (inactive)
20,O=C(NCCN1CCCC1)[C@H]1[C@H](CO)[C@H]2Cn3c(cccc3=O)[C@H]2N1Cc1ccccn1,48.1% (inactive)
21,C=CCN1C(=O)COC2(CCN(Cc3ccc(C)s3)CC2)C1C (stereo unspecified),27.2% (inactive)
22,COc1ccc(NC(=O)CN2CCC3(CC2)N=C(c2ccc(F)cc2)C(=O)N3)cc1OC,-16.1% [at 10 µM] (inactive)
23,Cc1ccc2c(c1)cc(S(=O)(=O)c1ccccc1)c(=O)n2CC(=O)N1CCCCC1,-6.78% [at 0.68 µM] (inactive)

row,Structure (SMILES),max activity
1,Cc1ccc2c(c1)cc(S(=O)(=O)c1ccccc1)c(=O)n2CC(=O)N1CCCC1,-8.58% [at 5 µM] (inactive)
2,Clc1ccccc1-c1nc(NCCN2CCCc3ccccc32)c2ccccc2n1,37.1% (inactive)
3,Cc1ccc(-c2nc(CN3CCN(C(=O)Nc4cccc(C)c4)CC3)c(C)o2)cc1,-23.6% (inactive)
4,Cc1ccc(-c2nc(CN3CCN(C(=O)NC(C)C)CC3)c(C)o2)cc1,-10.1% [at 0.35 µM] (inactive)
5,CCc1ccc(NC(=O)N2CCN(Cc3nc(-c4ccc(C)cc4)oc3C)CC2)cc1,-17.1% [at 0.68 µM] (inactive)
6,Cc1ccc(-c2nc(CN3CCN(C(=O)Nc4ccc(Cl)cc4)CC3)c(C)o2)cc1,22.8% [at 0.16 µM] (inactive)
7,Cc1ccc(NC(=O)N2CCN(Cc3nc(-c4ccc(C)cc4)oc3C)CC2)cc1,13.6% [at 0.16 µM] (inactive)
8,CCCNC(=O)N1CCN(Cc2nc(-c3ccc(OCC)cc3)oc2C)CC1,7.68% (inactive)
9,Cc1ccc(NC(=O)N2CCN(Cc3nc(-c4ccccc4C)oc3C)CC2)cc1,9.16% [at 2.6 µM] (inactive)
10,CCOC(=O)c1ccc(NC(=O)N2CCN(Cc3nc(-c4cccc(Cl)c4)oc3C)CC2)cc1,13.5% [at 1.35 µM] (inactive)
11,COC(=O)c1cccc(NC(=O)Nc2ccc(-c3nc(-c4ccc(C)cc4C)co3)cc2)c1,21.2% (inactive)
12,Cc1ccc(-c2coc(-c3ccc(NC(=O)c4ccccc4)cc3)n2)c(C)c1,20.4% [at 10 µM] (inactive)
13,Cc1ccc(-c2coc(-c3ccc(NC(=O)Nc4ccc5c(c4)OCCO5)cc3)n2)c(C)c1,48.2% (inactive)
14,Cc1ccc(CNC(=O)C2(C)CCC(=O)N2CCc2c[nH]c3ccccc23)cc1 (stereo unspecified),-12.5% [at 0.35 µM] (inactive)
15,O=C(Nc1ccc(-c2nc(-c3ccccc3)co2)cc1)Nc1ccccc1Br,65.8% [at 10 µM] (inactive)
16,Cc1ccc2c(c1C)-n1cccc1C1(CCN(C(=O)CC(C)C)CC1)N2,7.04% [at 0.68 µM] (inactive)
17,O=C(Cc1ccccc1Cl)N1CCC2(CC1)Nc1ccccc1-n1cccc12,15.3% [at 10 µM] (inactive)
18,COc1ccc(S(=O)(=O)N2CCC[C@@H]2C(=O)NCCc2csc(C)n2)cc1Cl,8.05% [at 10 µM] (inactive)
19,CCOCCCNC(=O)c1ccc2ccc(N3CCN(CC4CC4)CC3)n2c1,42.5% (inactive)
20,CCOc1cccc(-c2noc(-c3nnn(Cc4nc(-c5cccc(C)c5)oc4C)c3C)n2)c1,8.84% (inactive)
21,Cc1ccccc1-c1nc(CN2CCN(C(=O)Nc3ccccc3)CC2)c(C)o1,-12.3% [at 2.6 µM] (inactive)
22,CCOc1ccc(-c2nc(CN3CCN(C(=O)Nc4cccc(OC)c4)CC3)c(C)o2)cc1,16.9% [at 0.35 µM] (inactive)
23,COc1ccc(NC(=O)N2CCN(Cc3nc(-c4ccc(C)cc4)oc3C)CC2)cc1OC,9.7% (inactive)

row,Structure (SMILES),max activity
1,CCOc1ccc(-c2nc(CN3CCN(C(=O)NCCc4ccccc4)CC3)c(C)o2)cc1,-9.01% [at 0.68 µM] (inactive)
2,O=C(Cc1ccc(Cl)cc1)Nc1ccc(-c2nc(-c3ccccc3)co2)cc1,17.2% [at 2.6 µM] (inactive)
3,CCOC(=O)C(=O)Nc1ccc(-c2nc(-c3ccc(C)cc3C)co2)cc1,44.4% (inactive)
4,CC(C)c1ccc(C(=O)N=C(N)N)cc1S(C)(=O)=O,11.6% (inactive)
5,CCS(=O)(=O)N1CC(=O)N2[C@H](CO)[C@@H](c3ccc(-c4cccc(F)c4)cc3)[C@@H]2C1,-8.63% (inactive)
6,Cc1ccsc1C(=O)N1CCc2nc(-c3cnn(C)c3)nc(NC(C)C)c2C1,-26.1% [at 0.16 µM] (inactive)
7,COc1ccc(-c2nc3c(s2)CN(S(=O)(=O)c2cccc(F)c2)CC3)cc1,9.88% (inactive)
8,CCOc1ccc(-c2nc3c(s2)CN(S(=O)(=O)c2cccc(C)c2)CC3)cc1,29% (inactive)
9,Cc1ccc(-c2coc(-c3ccc(NC(=O)Nc4ccccc4C)cc3)n2)c(C)c1,21.8% [at 10 µM] (inactive)
10,Cc1ccc(OCC(=O)Nc2ccc(-c3nc(-c4ccc(C)cc4)co3)cc2)cc1,20.2% (inactive)
11,COc1ccccc1-c1nc(Cn2c(=O)c3c(C)cc(C)nc3n(-c3ccccc3)c2=O)c(C)o1,9.28% [at 2.6 µM] (inactive)
12,Cc1ccc2c(c1C)-n1cccc1C1(CCN(C(=O)COc3ccc(Cl)cc3)CC1)N2,-7.41% [at 1.35 µM] (inactive)
13,O=C(CCC1Nc2c3ccccc3nc(=S)n2C1=O)NCc1cccs1 (stereo unspecified),14.7% [at 5 µM] (inactive)
14,Cc1nc(OCC(=O)Nc2ccccc2C)c2ccccc2n1,19.6% [at 0.68 µM] (inactive)
15,COc1ccc(C[C@H]2CN(C(=O)c3ccnn3C)CC[C@H]2OC)cc1,30.4% (inactive)
16,CO[C@@H]1CCN(c2ncccn2)C[C@@H]1Cc1cccc(C)c1,9.87% (inactive)
17,O=S(=O)(c1cccc(C(F)(F)F)c1)N1CCC(N2CCOCC2)CC1,20.6% [at 0.16 µM] (inactive)
18,CN(C)C(=O)CN1CCOCC2(CCN(CC3CCOC3)CC2)C1 (stereo unspecified),23.8% (inactive)
19,Cc1ccc(C)c(-c2coc(-c3ccc(NC(=O)NC4CCCC4)cc3)n2)c1,6.74% (inactive)
20,Cc1ccc2c(c1C)-n1cccc1C1(CCN(C(=O)CC3CCCCC3)CC1)N2,-13.7% [at 0.16 µM] (inactive)
21,CCC(CC)C(=O)N1CCC2(CC1)Nc1ccc(C)c(C)c1-n1cccc12,-6.76% [at 0.35 µM] (inactive)
22,CCOc1ccc(S(=O)(=O)N2CCC[C@@H]2C(=O)NCCc2csc(C)n2)cc1,-13.1% (inactive)

# Source: PubChem BioAssay AID1259418 (Broad Institute, 2018)
